# Results with a measured potency or affinity are listed apart.
# Test system: Cryptococcus neoformans
# Details: Concentration 32 ug.mL-1; ASSAY_TEST Inhibition of Fungal Growth; detection method Resazurin; Absorption (OD600-OD570); plate type 384well; NBS; CORNING #3640
row,SMILES,Inhibition [%]
1,Cc1nnc2ccc(S(=O)(=O)N(Cc3ccccc3)c3cccc(F)c3)cn12,-9.94
2,O=S(=O)(c1cccn2c(SCc3c(F)cccc3Cl)nnc12)N1CCCC1,-6.69
3,CCOc1ccccc1NC(=O)Cn1nc2c3c4c(sc3ncn2c1=O)CCCC4,-12.75
4,CCc1nnc2ccc(S(=O)(=O)N(Cc3ccc(OC)cc3)c3ccc(F)cc3)cn12,-9.28
5,Cc1ccc(-c2ccc3nn(Cc4c(F)cccc4Cl)c(=O)n3n2)cc1,-15.06
6,CCCCc1ccc(NC(=O)CSc2nc3ccccc3n3c(C(C)C)nnc23)cc1,-2.44
7,O=C(CSc1nnc2c(=O)n(-c3ccc(F)cc3)ccn12)c1ccccc1Cl,-13.46
8,O=C(Cn1nc2ccc(Sc3ccccc3)nn2c1=O)N1CCN(c2ccc(F)cc2)CC1,-5.51
9,Cc1cccc(Oc2nc3ccccc3n3c(=O)n(CC(=O)Nc4cccc(C#N)c4)nc23)c1C,-21.56
10,O=C(CSc1nnc2c3cc(-c4ccc(F)cc4)nn3ccn12)NCc1ccc(Cl)cc1,-17.49
11,Cc1cccc(NC(=O)Cn2nc3ccc(-c4ccc(Cl)cc4)nn3c2=O)c1C,-12.84
12,COC(=O)c1ccc(NC(=O)Cn2nc3c(Oc4cccc(OC)c4)nccn3c2=O)cc1,-6.09
13,CCc1ccccc1Sc1nccn2c(=O)n(CC(=O)Nc3ccc(C)cc3C)nc12,-14.18
14,Cc1ccc(-c2ccc3nn(Cc4ccc5c(c4)OCO5)c(=O)n3n2)cc1C,-18.91
15,Cc1ccccc1NC(=O)Cn1nc2ccc(SC3CCCCC3)nn2c1=O,-16.32
16,Cc1cc(C)cc(N(Cc2c(F)cccc2Cl)S(=O)(=O)c2cccn3cnnc23)c1,-5.6
17,Cc1cc2nn(CC(=O)Nc3cccc(C)c3C)c(=O)n2c(Nc2ccc(F)c(C)c2)n1,-7.96
18,COc1ccc(NC(=O)Cn2nc3c4cc(-c5ccc(C)cc5)nn4ccn3c2=O)cc1,-12.53
19,CCc1ccc(N(Cc2ccc(F)cc2)S(=O)(=O)c2cccn3c(CC)nnc23)cc1,-7.64
20,O=C(CSc1nnc2c(=O)n(-c3ccccc3)ccn12)Nc1ccc(Cl)cc1,-17.38
21,COc1cccc(CN(c2ccc(F)c(F)c2)S(=O)(=O)c2cccn3c(C)nnc23)c1,-8.71
22,CCCCOc1ccc(-c2cc3c4nnc(SCC(=O)NCc5ccc(OC)cc5)n4ccn3n2)cc1,-16.44
23,Cc1cc(C)c(NC(=O)Cn2nc3ccc(Sc4cccc(F)c4)nn3c2=O)c(C)c1,-10.61
24,Cc1cc2nn(CC(=O)NC(C)C)c(=O)n2c(-c2ccc(C(F)(F)F)cc2)n1,-4.89
